Source: PubChem BioAssay
The list is not random: actives were taken first. Their share in the collection is about 9.3%.
ELG1 DNA repair: qHTS screen for small molecules that inhibit ELG1-dependent DNA repair in human embryonic kidney (HEK293T) cells expressing luciferase-tagged ELG1; Potency, µM (top dose mostly 46.1 µM), without a hit: at the top dose activity change, negative = inhibition, hits mostly inhibitors; hit rate 2.3% among 330,000; AID 504467, 2011; HEK293T ELG1-luciferase reporter, luminescence, 16 h; DNA damage induced by 5-fluorouridine; also: % is scaled to controls: 0 for no effect and ±100 for the full control effect; nearly all actives have a fitted effect of over 55% in size
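5-Fluorouridine DNA damage + compound/DMSO, 2,000 cells/well, 16 h, 37 °C/5% CO2. ONE-Glo, 30 min RT, luminescence. Readout = decrease in reporter signal.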
FLuc modulator: qHTS profiling assay for firefly luciferase inhibitor/activator using purifed enzyme and Km concentrations of substrates (counterscreen for miR-21 project); AID 588342, 2011; Potency, µM (series often up to 57.5 µM), for inactives: top-dose activity change, negative = inhibition, actives largely listed as inhibitors; purified FLuc, Km substrates, luminescence inhibition; Luciferin 4-monooxygenase (Photinus pyralis), P08659; hit rate 6.9% among 360,000;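 also: plate controls were vehicle for no effect and reference inhibitor for full effect; nearly all actives have a fitted effect of over 55% in size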
Target sequence (P08659 whole entry, looked up): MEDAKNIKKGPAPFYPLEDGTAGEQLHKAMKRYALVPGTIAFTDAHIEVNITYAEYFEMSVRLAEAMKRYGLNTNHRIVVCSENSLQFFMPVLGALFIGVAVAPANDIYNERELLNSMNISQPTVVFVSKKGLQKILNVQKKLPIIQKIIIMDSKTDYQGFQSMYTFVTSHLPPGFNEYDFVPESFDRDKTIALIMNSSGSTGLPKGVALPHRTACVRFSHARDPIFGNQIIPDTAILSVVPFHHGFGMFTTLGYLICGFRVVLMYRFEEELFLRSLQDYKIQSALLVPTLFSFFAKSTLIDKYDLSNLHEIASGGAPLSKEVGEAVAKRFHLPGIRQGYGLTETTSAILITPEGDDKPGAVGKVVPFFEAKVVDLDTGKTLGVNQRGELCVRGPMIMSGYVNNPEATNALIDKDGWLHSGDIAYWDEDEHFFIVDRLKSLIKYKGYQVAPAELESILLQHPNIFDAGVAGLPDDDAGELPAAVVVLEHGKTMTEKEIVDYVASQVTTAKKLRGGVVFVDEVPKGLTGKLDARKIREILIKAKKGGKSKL
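Purified P. pyralis luciferase, 10 nM final, with Km-level 10 uM D-luciferin and 10 uM ATP in 50 mM Tris acetate pH 7.5, 10 mM Mg acetate, 0.01% Tween-20, 0.05% BSA; 6-point qHTS titration about 60 µM downward; luminescence read.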
Rab9 prom act: qHTS Assay for Rab9 Promoter Activators. AID 485297, 2010. Potency, µM (highest dose often 9.22 µM), for inactives: top-dose activation, negative = inhibition, usual class: activators. Huh7 Rab9 promoter-luciferase reporter, luminescence, 24 h. hit rate 2.8% among 320,000; also: % of control where 0% means no effect; nearly all actives have a fitted effect of over 60% in size
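Stable Rab9-luc Huh7, 1500 cells/well, 2 h settle; cmpd in DMSO, 24 h, 37 °C/5% CO2; luciferase reagent 10 min RT; luminescence.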
NPC1 promoter act: qHTS Assay for NPC1 Promoter Activators. Potency, µM (highest dose often 9.22 µM), without a hit: at the top dose activation, most hits filed as activators. hit rate 2.4% among 320,000. AID 485313, 2010. Huh7 NPC1 promoter luciferase reporter, 24 h; also: % of control where 0% means no effect; nearly all actives have a fitted effect of over 60% in size
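Stable NPC1-promoter luciferase Huh7 line; cpd (DMSO) 24 h, 37 °C, 5% CO2; Amplite luciferase reagent 10 min RT; luminescence readout. qHTS format.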
SMN2 splice up: qHTS Assay for Enhancers of SMN2 Splice Variant Expression. Potency, µM (titrated, usually from 46.1 µM), without a hit: at the highest dose activity change, positive = activation, most hits filed as activators. HEK293 SMN2-luciferase splicing reporter, luminescence, 30-36 h. hit rate 2.8% among 210,000; also: % of control where 0% means no effect; nearly all actives have a fitted effect of over 55% in size
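qHTS luciferase splicing reporter: luminescence rises when SMN2 exon 7 is included in transfected HEK293 cells. Compound exposure lasted 30-36 h at 37C, with 4.5 mM final sodium butyrate as control, followed by a ONE-Glo read.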
ELG1 genotoxic: qHTS screen for small molecules that induce genotoxicity in human embryonic kidney (HEK293T) cells expressing luciferase-tagged ELG1; HEK293T ELG1-luciferase reporter, luminescence, 16 h; Potency, µM (doses to about 46 µM), inactives show at the top dose activity change, positive = activation, hits mostly activators; hit rate 1.3% among 330,000; AID 504466, 2011; also: % of control where 0% means no effect; nearly all actives have a fitted effect of over 60% in size
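HEK293T cells expressing luciferase-tagged ELG1 were exposed to compound or DMSO vehicle for 16 hr at 37 °C and 5% CO2. Luciferase activity was then measured with ONE-Glo after 30 min at room temperature.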
* hit, by the source's call; ? = inconclusive; . = no result given; ! = not confirmed by another sample. Calls follow the shape of the dose curve; as a rule, active = well fitted curve in the direction sought with a large enough effect; inconclusive = small, poorly fitted or top-dose-only effect, or another doubt; inactive = no such curve, though single readings can be large; an effect the other way counts as inactive or inconclusive. Potency is read from the fitted curve at half-maximal effect.

SMILES	ELG1 DNA repair	FLuc modulator	Rab9 prom act	NPC1 promoter act	SMN2 splice up	ELG1 genotoxic
COc1ccc(/C(N)=N/OC(=O)CCC2CCCC2)cc1	-3%	5%	9%	1%	.	-1%
CCN(CC)c1ccc(NC(=O)CSc2nnc(C)c(=O)[nH]2)cc1	.	?	.	.	10%	.
COc1ccc(C(=O)C[n+]2cccc3cc(OC)ccc32)cc1	-35%	3%	-6%	-3%	.	-7%
Cn1ccsc1=NC(=O)c1ccc(CS(C)(=O)=O)cc1	?	?	20%	17%	.	16%
Cc1cc(C(=O)CSc2nncs2)c(C)n1-c1ccc2c(c1)OCO2	?	19µM*	2.2µM*	?	-12%	5%
CCN(CC)S(=O)(=O)c1ccc(NC(=O)c2ccccc2N(C)S(C)(=O)=O)cc1	2%	0%	-4%	-3%	-4%	-2%
COc1cccc2cc(-c3cn4c(n3)sc3cc(F)ccc34)c(=O)oc12	.	2.4µM*	.	.	.	.
Cc1cc(C(=O)Cn2nc(C(=O)O)c3ccccc3c2=O)c(C)n1-c1ccc(OC(F)F)cc1	?	-16%	1%	0%	-52%	-11%
Cc1cc(NC(=O)CSc2nc3c(C)ccc(C)c3cc2C#N)no1	0%	0%	0%	-16%	.	17%
Clc1cccc(-c2nc(-c3ccccn3)no2)c1	?	0.34µM*	0.1µM*	0.32µM*	0.71µM*	?
COc1ccc(/C(C#N)=C/c2ccccn2)cc1	?	4.8µM*	1.4µM*	2µM*	.	?
Cn1c(/C(C#N)=C(\O)c2cccc(F)c2)nc2ccccc21	21%	-5%	12%	30%	.	?
CCOc1cc(NC(=S)NCC2CCCO2)c(OCC)cc1NC(=O)c1ccccc1F (configuration not stated)	23µM*	0%	0%	-5%	-16%	-9%
COc1ccccc1N1CCN(C(=O)c2ccc(-c3ccc(Cl)cc3)o2)CC1	?	?	-40%	-42%	.	-2%
CCCCNc1ncnc2c1cnn2-c1ccccc1	?	5.4µM*	?	?	3.5µM*	?
COc1cccc(CNC(=O)CCCn2ccc3cc(S(=O)(=O)N4CCCC4)ccc32)c1	23µM*	-8%	-5%	-1%	.	-10%
Cc1nn(-c2ccc(C(=O)NCC(c3ccco3)N3CCCC3)cc2)c(C)c1Cl (configuration not stated)	1%	-2%	-1%	-1%	.	-1%
COc1ccc(/C=N/NC(=O)c2ccc[nH]2)cc1	?	5.4µM*	1.6µM*	2.5µM*	.	8.2µM*
CCOC(=O)c1ccc(N2Cc3ccccc3C2=NC(=O)c2cccs2)cc1	?	?	5%	8%	14%	?
O=C(c1ccc(Cl)c(S(=O)(=O)NCc2ccccc2)c1)N1CCN(c2ccccn2)CC1	23µM*	-1%	0%	-5%	-25%	-7%
CCCNC(=S)NNC(=O)c1cc(-c2cccnc2)nc2ccccc12	17%	19µM*	-9%	-1%	.	-2%
CC1=Nc2cc(C(=O)NCCc3ccccc3)ccc2Sc2c(C)ccc(C)c21	.	-3%	.	.	-34%	.
O=C(COC(=O)Cc1ccc(Cl)cc1)NCc1ccco1	17%	.	.	.	.	0%
Cc1ccc2nc(SCC(=O)Nc3ccc(C#N)cc3)[nH]c2c1	.	-8%	.	.	-11%	.
COc1ccccc1NC(=S)NNC(=O)c1ccccc1Br	?	?	?	22%	5µM*	10%
SMILES	ELG1 DNA repair	FLuc modulator	Rab9 prom act	NPC1 promoter act	SMN2 splice up	ELG1 genotoxic
COc1ccc(CNC(=O)CSc2n[nH]c(N)n2)cc1	5%	1%	-2%	-5%	.	5%
O=C(Nc1nccs1)c1ccc(-c2ccc([N+](=O)[O-])cc2)o1	?	6µM*	1.4µM*	1.8µM*	13µM*	?
Oc1csc(Cc2nc(-c3ccc(Br)cc3)cs2)n1	?	?	3.5µM*	3.2µM*	?	?
Cn1ccc(C(=O)Nc2sc3c(c2C#N)CCC3)n1	11%	?	0%	-2%	.	0%
CC1CCN(C(=O)c2ccc(-c3ccccc3Cl)o2)CC1	?	2.1µM*	0.32µM*	0.89µM*	.	?
Fc1ccc(F)c(C2=NNC(=NCC3CCCO3)SC2)c1 (configuration not stated)	3%	?	2.2µM*	?	?	14%
COc1cccc(-c2ccc3ncnc(NCc4ccc5c(c4)OCO5)c3c2)c1	8.2µM*	-21%	1%	3%	.	-10%
CCOC(=O)N1CCN(S(=O)(=O)Cc2ccccc2)CC1	-2%	0%	-2%	1%	-14%	-1%
Cc1ccc(C)n1CCN1CCN(S(=O)(=O)c2ccc(F)cc2F)CC1	23%	0%	0%	-2%	.	12%
O=C(N=C1SCC(=O)N1c1ccccc1Cl)c1ccccc1	?	?	2µM*	?	13µM*	?
Cc1ccc(C(=O)CSc2nc3cc(C(=O)NC4CCCC4)ccc3c(=O)n2CC2CCCO2)c(C)c1 (configuration not stated)	.	-1%	.	.	.	.
CC(Sc1nc(-c2ccccc2)c(C#N)c(=O)[nH]1)C(=O)Nc1ccc(F)cc1 (configuration not stated)	.	17µM*	.	.	.	.
COc1ccc(C(=O)N2CCN(c3nc4cc(C)ccc4cc3C#N)CC2)c(OC)c1	?	0%	-8%	-6%	-39%	-29%
CCCCN(C(=O)CN1C(=O)C2CCCCC2C1=O)c1c(N)n(CCCC)c(=O)[nH]c1=O (configuration not stated)	-1%	-1%	-3%	-1%	.	-5%
C=CCn1c(OCc2ccccc2)n[nH]c1=S	0%	-1%	-13%	-2%	.	-4%
CC(=O)c1ccc(Nc2nc(-c3cccnc3)cs2)cc1	?	?	21%	4%	.	?
COc1ccccc1OCCn1c(C)c(C=O)c2ccccc21	12µM*	-3%	-9%	-7%	.	-6%
COc1ccccc1NC(=O)Nc1nc(CC(=O)Nc2ccc(N(C)C)cc2)cs1	-5%	21µM*	-2%	0%	.	?
O=C(/C=C/c1cccc(C(F)(F)F)c1)NNC(=O)c1ccncc1	2%	-7%	6%	2%	.	1%
O=C1c2ccccc2-c2nc3ccccc3cc21	?	2.1µM*	5µM*	3.5µM*	.	?
CCn1c(C)c(C(=O)c2ccccc2)c(C#N)c1C(=O)O	16%	-20%	-1%	3%	.	5%
